Source: PubChem (National Center for Advancing Translational Sciences (NCATS))
AmpC inh no detg = qHTS Inhibitors of AmpC Beta-Lactamase (assay without detergent); P00811; AmpC nitrocefin hydrolysis, absorbance 480 nm, 0.0001% Triton; Potency, µM (top dose mostly 57.1 µM), inactives show top-dose activity change, negative = inhibition, usual class: inhibitors; hit rate 0.52% among 330,000;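 also: plate controls were no compound for no effect and no enzyme for full effect; nearly all actives have a fitted effect of over 20% in size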
Target sequence (P00811 whole entry, looked up): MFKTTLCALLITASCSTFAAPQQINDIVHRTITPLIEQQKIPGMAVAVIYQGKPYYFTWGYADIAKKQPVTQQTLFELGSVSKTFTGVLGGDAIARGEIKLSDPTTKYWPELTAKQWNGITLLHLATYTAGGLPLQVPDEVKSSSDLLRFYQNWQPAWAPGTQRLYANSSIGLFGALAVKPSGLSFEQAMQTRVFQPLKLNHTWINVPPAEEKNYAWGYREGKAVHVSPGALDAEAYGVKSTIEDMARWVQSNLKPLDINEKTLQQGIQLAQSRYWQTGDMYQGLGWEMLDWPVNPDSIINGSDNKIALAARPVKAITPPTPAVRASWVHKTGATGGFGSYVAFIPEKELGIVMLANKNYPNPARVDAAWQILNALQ
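20 mM phosphate pH 7.0 + 0.01% (detergent screen) or 0.0001% Triton X-100; 5.3 nM AmpC reagent; cpd preinc 15 min RT; nitrocefin (800 uM stock) to start; A480 q20 s × 4 min; Activity was normalised to no-enzyme and no-compound control wells.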
TbPYK inhibitor = qHTS of Trypanosoma Brucei Inhibitors. pyruvate kinase (Trypanosoma brucei), Q57TT1. TbPYK enzyme, Kinase-Glo Plus ATP luminescence, 45 min. Potency, µM (highest dose often 76.8 µM), without a hit: at the top dose activity, negative = inhibition, usual class: inhibitors. hit rate 0.12% among 410,000; also: % is scaled to controls: 0 for no effect and ±100 for the full control effect; nearly all actives have a fitted effect of over 50% in size
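In this concentration-response screen, enzyme-free wells defined baseline while DMSO plates tracked drift. Each reaction combined TbPYK, substrate, compound and 130 uM ADP for 45 min at room temperature. Kinase-Glo Plus luminescence gave the signal.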
RE007 growth inh = qHTS Assay for Inhibitors of the HIV-1 protein Vpr | S. pombe RE007 Vpr strain, BacTiter-Glo ATP luminescence, 24 h | Potency, µM (titrated, usually from 92.2 µM), for inactives: top-dose activity change, negative = less growth, usual class: inhibitors | AID 651644, 2012 | hit rate 0.21% among 360,000; active = well fitted falling curve with a large enough effect; inconclusive = small, poorly fitted or top-dose-only effect; inactive = no such curve, though single readings can be large or run the other way; also: % is scaled to controls: 0 for no effect and ±100 for the full control effect; nearly all actives have a fitted effect of over 50% in size
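Fission yeast strain RE007, carrying one chromosomally integrated HIV-1 vpr copy, was seeded at OD 0.01 in PMG+AL medium with 23 nL pinned compound. After 24 h at 30 °C and 99% humidity, viability was read by BacTiter-Glo luminescence.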
AmpC detergent = qHTS Inhibitors of AmpC Beta-Lactamase (assay with detergent) | hit rate 0.041% among 370,000 | Potency, µM (series often up to 114 µM), for inactives: at the top dose activity change, negative = inhibition, usual class: inhibitors | AmpC hydrolysis of nitrocefin, absorbance 480 nm, 0.01% Triton;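 also: 0% = no-compound wells and -100% = no-enzyme wells; nearly all actives have a fitted effect of over 25% in size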
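20 mM phosphate pH 7.0 + 0.01% (detergent screen) or 0.0001% Triton X-100; 5.3 nM AmpC reagent; cpd preinc 15 min RT; nitrocefin (800 uM stock) to start; A480 q20 s × 4 min; Activity was normalised to no-enzyme and no-compound control wells.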
Sm TGR block = qHTS Assay for the Inhibitors of Schistosoma Mansoni Peroxiredoxins; Schistosoma mansoni thioredoxin glutathione reductase (TGR), Q962Y6; purified TGR, DTNB reduction, TNB absorbance 405 nm; Potency, µM (titrated, usually from 114 µM), for inactives: at the highest dose activity change, negative = inhibition, actives largely listed as inhibitors; hit rate 3% among 360,000; also: % is scaled to controls: 0 for no effect and ±100 for the full control effect; nearly all actives have a fitted effect of over 60% in size
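TGR 20 nM + NADPH 100 uM (dispensed conc.), cpd preinc 15 min RT; start with NADPH (500 uM addition) then DTNB (15 mM addition). Kinetic TNB absorbance, 405 nm filter. Four-parameter Hill fit across titration.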
SARS PLpro yeast = qHTS of Yeast-based Assay for SARS-CoV PLP. AID 485353, 2010. S. cerevisiae expressing SARS-CoV PLpro, growth rescue. hit rate 0.19% among 330,000. Potency, µM (top dose mostly 32.9 µM), inactives show top-dose activity, positive = growth rescue, usual class: activators; calls by dose curve; also: 0% is about no effect; nearly all actives have a fitted effect of over 55% in size
* = called active by the depositor; ? = inconclusive; nt = not tested or not shown; [ ] = dose if it differs, or a comment. Rows were chosen to be rich in hits. Some 3.3% of all compounds tested hit in one or more screens of this group. Unless noted, calls follow the shape of the dose curve; as a rule, active = well fitted curve in the direction sought with a large enough effect; inconclusive = small, poorly fitted or top-dose-only effect, or another doubt; inactive = no such curve, though single readings can be large; an effect the other way counts as inactive or inconclusive. Potency is read from the fitted curve at half-maximal effect.

SMILES	AmpC inh no detg	TbPYK inhibitor	RE007 growth inh	AmpC detergent	Sm TGR block	SARS PLpro yeast
N#C/C(=C/c1ccc(N2CCOCC2)o1)c1ccc(Br)cc1	45.2%	25.1µM*	-5.2%	-7.0%	2µM*	-11.5%
O=C(NCCc1ccccc1)C(=O)NCC(c1ccco1)S(=O)(=O)c1cccs1 (stereo not given)	nt	-0.2%	nt	2.0%	20µM*	nt
COc1ccc(C(=O)NCCn2cc(SCC(=O)Nc3ccc4c(c3)OCCO4)c3ccccc32)cc1	nt	10.2%	nt	8.8%	6.1%	nt
CC(=O)Nc1cccc(O)c1	1.6%	-3.5%	7.6%	-5.9%	3.4%	-2.9%
CCN(CC)c1ccc(C=C2C(=O)N(C)C(=S)N(C)C2=O)o1	-36.3%	-10.4%	-19.0%	1.4%	44.7µM*	-5.7%
CCOC(=O)c1cc(CNC(=O)c2c(C)oc3c2CCCC3)c(C)o1	50.4%	-7.7%	18.5%	-1.1%	22.4µM*	-1.7%
CCOC(=O)c1ccc(NC(=O)CSc2nccn2-c2cc(C)cc(C)c2)cc1	nt	-2.2%	nt	9.5%	5.7%	nt
O=C(COC(=O)/C=C/c1ccco1)NCc1ccccc1Cl	-8.5%[11.4 µM]	-0.8%	-0.7%	-20.8%	17.8µM*	-1.2%
CCc1c(C(C)S(=O)(=O)c2ccc(C)cc2)[nH]c(=O)n1-c1ccc(OC(F)(F)F)cc1 (stereo not given)	1.9%	-9.6%	17.0%	7.4%	5.62µM*	14.5%
Cc1ccc2c(=O)cc(C(=O)Nc3ccc(S(=O)(=O)N4CCCCCC4)cc3)oc2c1	nt	1.9%	nt	-1.9%	0.4%	nt
CCc1cc(-c2n[nH]c(=S)n2CC)cs1	-14.7%	10µM*	41.9%	-10.6%	-0.8%	22.6%
O=C1Nc2ccccc2Oc2cc([N+](=O)[O-])ccc21	-44.6%	-1.0%	?	1.7%	-21.1%	-12.2%
COc1cc(-c2nc(CN(C)C(C)c3ccncn3)c(C)o2)ccc1F (stereo not given)	21.7%	-5.0%	-13.2%	-1.4%	31.6µM*	0.1%
Cc1cc(C)c2ccc(C)[n+]([O-])c2c1O	-14.6%	1.2%	-14.1%	-0.2%	12.6µM*	-5.6%
COc1cccc(C(C)N(C)Cc2nc(-c3ccoc3)oc2C)c1 (stereo not given)	-35.8%	-25.7%	-8.5%	-7.6%	5.0%	1.5%
NNC(=O)CNC(c1ccccc1)c1cc(Br)ccc1NC(=O)c1ccc(Br)cc1 (stereo not given)	-14.6%	-0.7%	4.7%	3.0%	2.4%	-18.0%
COc1ccc2[nH]c(C)c(C(=O)CN3CC(C)OC(C)C3)c2c1 (stereo not given)	-28.7%	-2.5%	0.4%	1.3%	-9.9%	1.8%
Cc1ccc(N(CC(C)C)S(=O)(=O)c2nnc(NC(=O)c3ccco3)s2)cc1	nt	-8.6%	nt	0.7%	11.6%	nt
C=CCN1C(=O)/C(=c2\sc3nc(=O)c(Cc4ccccc4)nn3c2=O)c2ccccc21	?	?	-20.2%	-2.0%	1.41µM*	1.4%
Brc1ccc(-c2noc(C3CCCCC3)n2)cc1	-20.2%	-2.5%	-6.8%	2.4%	12.8%	0.3%
CC(NC(=O)CCl)c1ccc(Cl)c(Cl)c1 (stereo not given)	-10.9%	4.5%	16.2%	?	15.8µM*	-3.3%
Cc1cc2c(cc1C)NC(CC(=O)Nc1ccccc1SC(F)(F)F)C(=O)N2 (stereo not given)	nt	-0.1%	nt	6.9%	1.3%	nt
O=C(OCCCOc1ccc(F)cc1)c1ccc(O)cc1O	3.16µM*	-1.0%	10.1%	-6.4%	4.5%	-11.0%
